{"source": "PubChem BioAssay (EPA / NIEHS)", "note": "Active and inactive are the calls of the source. Rule for the calls: active = hit-call score of the fitted dose curve at least 0.9, where 1 is the maximum; inactive = score below 0.9.", "data": [{"experiment": "APR_HepG2_P-H2AX_1hr: Apredica 1-hour HepG2 Assay for H2AX Phosphorylation (AID 2282673)", "settings": "high-content imaging, actives raise or lower the signal", "protocol": "APR_HepG2_1hr is a cell-based, multiplexed-readout assay that uses HepG2, a human liver cell line, with measurements taken at 1 hour after chemical dosing in a 384-well plate.APR_HepG2_P-H2AX_1hr is one of 10 assay component(s) measured or calculated from the APR_HepG2_1hr assay. It is designed to make measurements of dna content, a form of viability reporter, as detected with fluorescence intensity signals by HCS Fluorescent Imaging technology.Data from the assay component APR_HepG2_P-H2AX_1hr was analyzed into 1 assay endpoint. This assay endpoint, APR_HepG2_P-H2AX_1hr, was analyzed with bidirectional fitting relative to DMSO as the negative control and baseline of activity. Using a type of viability reporter, measures of protein for gain or loss-of-signal activity can be used to understand the signaling at the pathway-level as they relate to the gene . Furthermore, this assay endpoint can be referred to as a primary readout, because this assay has produced multiple assay endpoints where this one serves a signaling function. To generalize the intended target to other relatable targets, this assay endpoint is annotated to the dna binding intended target family, where the subfamily is cellular response to DNA damage stimulus.\nCells were treated with dimethyl sulfoxide (DMSO) as a solvent control at a final concentration of 0.5% v/v or with compounds in DMSO with a resulting final DMSO concentration of 0.5% v/v. Compound treatment was done at concentrations of 0.39, 0.78, 1.56, 3.12, 6.24, 12.5, 25, 50, 100, and 200 uM in duplicate on each plate. Cells were treated with compounds for 1, 24, or 72 hr. Carbonyl […] m-chloro-phenylhydrazone (CCCP) and taxol were used as positive controls for mitochondrial function and cytoskeletal stability, respectively; DMSO served as the negative control for this experiment. Cells were fixed by the direct addition of 50 uL formaldehyde in Hank's Balanced Salt Solution (HBSS) to a final concentration of 3.7%. After incubation in the fixation medium for 30 min at room temperature (293-298 K), cells were rinsed twice with HBSS and treated with cell permeabilization buffer (16 uL of 0.5% Triton X-100) for 10 min at room temperature (293-298 K) before labeling. For mitochondrial membrane potential and mitochondrial measurements, pre-fixed cells were incubated with 50 uL of MitoTracker Red CMXRos (Invitrogen) at a concentration of 250 nM for 30 min before fixation. In the remaining cases, post-fixed cells were labeled by incubation with a multiplexed mixture of primary antibodies in HBSS for 60 min at room temperature (293-298 K) to detect immunoreactivity of c-Jun (1:500), phospho-histone H3 (1:100), phospho-histone H2A.x (1:200), p53 (1:400), alpha-tubulin (1:200) and Hoechst 33342 (2 ug/mL). Cells were labeled for multiplexed imaging on two separate plates: a) Hoechst 33342, MitoTracker Red, phospho-histone H3, and alpha-tubulin, and b) Hoechst 33342, phospho-histone H2A.x, and c-Jun. A final rinse with HBSS (50 uL) was performed before analysis. The primary and secondary antibodies for the proteins were phospho-histone H3 (rabbit anti-phospho-histone H3 and FITC-donkey anti-rabbit IgG), phospho-histone H2A.x (mouse anti-phospho-histone H2A.x and FITC-donkey anti-mouse IgG), c-Jun (rabbit anti-phospho-c-Jun and Cy3-donkey anti-rabbit IgG), p53 (sheep anti-p53 and Cy5-donkey anti-sheep IgG), alpha-tubulin (mouse anti-alpha-tubulin and Cy5-donkey anti-mouse IgG). These antibodies are available as the CellCiphr HepG2 assay kit (Millipore).Digital images of each well were captured using a Cellomics ArrayScan VTI (Thermo Scientific Cellomics) (0.8 NA objective, 0.63x optical coupler, and XF-93 filter set) at 20x magnification. The images were acquired using the autofocus feature of the ArrayScan instrument, which entails the following steps. First, the camera focuses on channel 1 (Hoechst 33342), where nuclei are identified. Second, a Z offset of 1 um is used for capturing mitochondria (MitoTracker Red). […]", "values": [{"compound": "CCC(C)Nc1c([N+](=O)[O-])cc(C(C)(C)C)cc1[N+](=O)[O-]", "note": "(stereo not given)", "outcome": "inactive"}, {"compound": "O=S(=O)(O)C(F)(F)C(F)(F)C(F)(F)C(F)(F)C(F)(F)C(F)(F)C(F)(F)C(F)(F)F", "outcome": "inactive"}, {"compound": "CCS(=O)(=O)c1cccnc1S(=O)(=O)NC(=O)Nc1nc(OC)cc(OC)n1", "outcome": "inactive"}, {"compound": "COc1cc(OC)nc(NC(=O)NS(=O)(=O)c2cc(NC=O)ccc2C(=O)N(C)C)n1", "outcome": "inactive"}, {"compound": "CC1(C)C(C=C(Cl)Cl)C1C(=O)OC(C#N)c1ccc(F)c(Oc2ccccc2)c1", "note": "(stereo not given)", "outcome": "inactive"}, {"compound": "C#CCN1C(=O)COc2cc(F)c(N3C(=O)C4=C(CCCC4)C3=O)cc21", "outcome": "inactive"}, {"compound": "CCOC1Oc2ccc(OS(C)(=O)=O)cc2C1(C)C", "note": "(stereo not given)", "outcome": "inactive"}, {"compound": "Cc1cc(C)nc(NC(=O)NS(=O)(=O)c2ccccc2C(=O)OC2COC2)n1", "outcome": "inactive"}, {"compound": "CCc1ccc(C(=O)NN(C(=O)c2cc(C)cc(C)c2)C(C)(C)C)cc1", "outcome": "inactive"}, {"compound": "C[C@H]1[C@H](c2ccc(Cl)cc2)SC(=O)N1C(=O)NC1CCCCC1", "outcome": "inactive"}, {"compound": "O=C(O)C(F)(F)C(F)(F)C(F)(F)C(F)(F)C(F)(F)C(F)(F)C(F)(F)F", "outcome": "inactive"}, {"compound": "CCCN(CCC)c1c([N+](=O)[O-])cc(C(F)(F)F)cc1[N+](=O)[O-]", "outcome": "inactive"}, {"compound": "O=C1c2ccccc2C(=O)N1SC(Cl)(Cl)Cl", "outcome": "inactive"}, {"compound": "O=[N+]([O-])/N=C1\\NCCN1Cc1ccc(Cl)nc1", "outcome": "inactive"}, {"compound": "O=[N+]([O-])c1c(Cl)c(Cl)c(Cl)c(Cl)c1Cl", "outcome": "inactive"}, {"compound": "CNC(=O)Oc1ccccc1OC(C)C", "outcome": "inactive"}, {"compound": "O=C(O)COc1ccc(Cl)cc1Cl", "outcome": "inactive"}, {"compound": "CCOCN(C(=O)CCl)c1c(C)cccc1CC", "outcome": "inactive"}, {"compound": "ClC1C(Cl)C(Cl)C(Cl)C(Cl)C1Cl", "note": "(stereo not given)", "outcome": "inactive"}, {"compound": "O=C(O)CCCOc1ccc(Cl)cc1Cl", "outcome": "inactive"}, {"compound": "CCN(CC)C(=O)SCc1ccc(Cl)cc1", "outcome": "inactive"}, {"compound": "Oc1ccc(Cl)cc1Cc1ccccc1", "AC50": "110 µM (active)"}, {"compound": "COc1nn(CSP(=S)(OC)OC)c(=O)s1", "outcome": "inactive"}, {"compound": "COP(=S)(OC)Oc1ccc([N+](=O)[O-])cc1", "outcome": "inactive"}, {"compound": "N#Cc1c(Cl)c(Cl)c(Cl)c(C#N)c1Cl", "AC50": "3.46 µM (active)"}, {"compound": "Clc1ccccc1-c1nnc(-c2ccccc2Cl)nn1", "outcome": "inactive"}, {"compound": "CCOc1nc(NC)nc(NC(=O)NS(=O)(=O)c2ccccc2C(=O)OC)n1", "outcome": "inactive"}, {"compound": "O=C(NC(=O)c1c(F)cccc1F)Nc1ccc(OC(F)(F)C(F)OC(F)(F)F)c(Cl)c1", "note": "(stereo not given)", "outcome": "inactive"}, {"compound": "CN1CSC(=S)N(C)C1", "outcome": "inactive"}, {"compound": "Oc1cc(Cl)ccc1Oc1ccc(Cl)cc1Cl", "AC50": "99.8 µM (active)"}, {"compound": "N#CN", "outcome": "inactive"}, {"compound": "CC[C@H](C)[C@H]1O[C@]2(C=C[C@@H]1C)C[C@@H]1C[C@@H](C/C=C(\\C)[C@@H](O[C@H]3C[C@H](OC)[C@@H](O[C@H]4C[C@H](OC)[C@@H](O)[C@H](C)O4)[C@H](C)O3)[C@@H](C)/C=C/C=C3\\CO[C@@H]4[C@H](O)C(C)=C[C@@H](C(=O)O1)[C@]34O)O2", "note": "(tested in a mixture with another compound)", "AC50": "22.5 µM (active)"}, {"compound": "CCCN(CCOc1c(Cl)cc(Cl)cc1Cl)C(=O)n1ccnc1", "outcome": "inactive"}, {"compound": "CCC(C)(NC(=O)c1cc(Cl)c(C)c(Cl)c1)C(=O)CCl", "note": "(stereo not given)", "outcome": "inactive"}, {"compound": "CNC(=O)CSP(=S)(OC)OC", "outcome": "inactive"}, {"compound": "CC(C)N(C(=O)COc1nnc(C(F)(F)F)s1)c1ccc(F)cc1", "outcome": "inactive"}, {"compound": "COC(=O)c1ccccc1S(=O)(=O)NC(=O)Nc1nc(C)nc(OC)n1", "outcome": "inactive"}, {"compound": "O=C(Nc1ccccc1)Nc1cnns1", "outcome": "inactive"}, {"compound": "CC(C)(C)C(O)/C(=C\\c1ccc(Cl)cc1Cl)n1cncn1", "note": "(stereo not given)", "outcome": "inactive"}, {"compound": "[2H]C1([2H])[n+]2ccccc2-c2cccc[n+]2C1([2H])[2H]", "outcome": "inactive"}]}]}
